These results are taken from the supplement of paper PMC6992640.

One test relates to HCI01 (cells of a triple-negative basal-like breast cancer xenograft). Description: cell viability of combination (% of vehicle); higher = less cytotoxic. To be noted: 1 µM; 72 h; partner dose: 10 nM. The method, then: (§1)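 PDX cells were treated for 72 h with each drug at 1 µM plus afatinib (10 nM; 1 µM for WHIM30). Luciferase viability is expressed as percent of vehicle.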
Another test deals with WHIM2 (cells of a triple-negative basal-like breast cancer xenograft). The test is described as above. To be noted: 1 µM; 72 h; partner dose: 10 nM. The method, then:
as §1

`CC(C)C1=CC(=C2NNC(=O)N2c2ccc3c(ccn3C)c2)C(=O)C=C1O` [Ganetespib (STA-9090)] + CN(C)C/C=C/C(=O)Nc1cc2c(Nc3ccc(F)c(Cl)c3)ncnc2cc1O[C@H]1CCOC1 [Afatinib]: the results for the “cell viability of combination” value in the test with HCI01 and in the test with WHIM2 were 49.1 and 29.1, respectively.

Take `C#Cc1cccc(Nc2ncnc3cc(OCCOC)c(OCCOC)cc23)c1.Cl` [Erlotinib Hydrochloride] + CN(C)C/C=C/C(=O)Nc1cc2c(Nc3ccc(F)c(Cl)c3)ncnc2cc1O[C@H]1CCOC1 [Afatinib]: the results for the “cell viability of combination” value in the test on HCI01 and in the test with WHIM2 were 47.7 and 37.5, respectively.

As to `COc1cc2ncnc(Nc3ccc(F)c(Cl)c3)c2cc1NC(=O)C=CCN1CCCCC1` + CN(C)C/C=C/C(=O)Nc1cc2c(Nc3ccc(F)c(Cl)c3)ncnc2cc1O[C@H]1CCOC1 [Afatinib], the “cell viability of combination” value came out at 45.1 in the test with HCI01 and 29.8 in the test on WHIM2.

Take `Cc1cn(-c2cc(NC(=O)c3ccc(C)c(Nc4nccc(-c5cccnc5)n4)c3)cc(C(F)(F)F)c2)cn1` [Nilotinib(AMN-107)] + CN(C)C/C=C/C(=O)Nc1cc2c(Nc3ccc(F)c(Cl)c3)ncnc2cc1O[C@H]1CCOC1 [Afatinib]: the figures for the “cell viability of combination” value with HCI01 and in the test on WHIM2 were 45.9 and 63.2, respectively.

For `COC(=O)C12CCC(C)(C)CC1C1C(=O)C=C3C4(C)C=C(C#N)C(=O)C(C)(C)C4CCC3(C)C1(C)CC2` (configuration not stated) [Bardoxolone methyl] + CN(C)C/C=C/C(=O)Nc1cc2c(Nc3ccc(F)c(Cl)c3)ncnc2cc1O[C@H]1CCOC1 [Afatinib], the “cell viability of combination” value amounted to 53.5 in the test on HCI01 and 30.4 in the test on WHIM2.

As to `Cc1cccc(CN2CCN(C(c3ccccc3)c3ccc(Cl)cc3)CC2)c1.Cl.Cl` (configuration not stated) [Meclizine 2HCl] + CN(C)C/C=C/C(=O)Nc1cc2c(Nc3ccc(F)c(Cl)c3)ncnc2cc1O[C@H]1CCOC1 [Afatinib], the results for the “cell viability of combination” value in the test on HCI01 and with WHIM2 were 65.4 and 53.1, respectively.

Take `Cc1c(Cl)cccc1Nc1ccccc1C(=O)O` [Tolfenamic Acid] + CN(C)C/C=C/C(=O)Nc1cc2c(Nc3ccc(F)c(Cl)c3)ncnc2cc1O[C@H]1CCOC1 [Afatinib]: the “cell viability of combination” value with HCI01 came out at 57.3; in the test on WHIM2, 51.

As for `C=CC(=O)N1CCC(Oc2cc3c(Nc4ccc(Cl)c(Cl)c4F)ncnc3cc2OC)CC1` [Poziotinib] + CN(C)C/C=C/C(=O)Nc1cc2c(Nc3ccc(F)c(Cl)c3)ncnc2cc1O[C@H]1CCOC1 [Afatinib], the “cell viability of combination” value in the test on HCI01 is 42.9; in the test with WHIM2, 22.2.

In the case of `C=C1C(=CC=C2CCCC3(C)C2CCC3C(C)CCCC(C)(C)O)CC(O)CC1O` (configuration not stated) [Calcitriol] + CN(C)C/C=C/C(=O)Nc1cc2c(Nc3ccc(F)c(Cl)c3)ncnc2cc1O[C@H]1CCOC1 [Afatinib], the “cell viability of combination” value was 42.1 with HCI01 and 31.2 in the test on WHIM2.

As for `Cc1ccc(C(=O)N(CCCN)C(c2nc3cc(Cl)ccc3c(=O)n2Cc2ccccc2)C(C)C)cc1` (configuration not stated) + CN(C)C/C=C/C(=O)Nc1cc2c(Nc3ccc(F)c(Cl)c3)ncnc2cc1O[C@H]1CCOC1 [Afatinib], the results for the “cell viability of combination” value in the test on HCI01 and with WHIM2 were 50.5 and 35.8, respectively.

Consider `CCc1oc2ccccc2c1C(=O)c1cc(Br)c(O)c(Br)c1` [Benzbromarone] + CN(C)C/C=C/C(=O)Nc1cc2c(Nc3ccc(F)c(Cl)c3)ncnc2cc1O[C@H]1CCOC1 [Afatinib], for which the “cell viability of combination” value with HCI01 is 56.3; in the test on WHIM2, 48.

For the compound `O=C(NC1CCN(CCCCC2(C(=O)NCC(F)(F)F)c3ccccc3-c3ccccc32)CC1)c1ccccc1-c1ccc(C(F)(F)F)cc1` [Lomitapide] + CN(C)C/C=C/C(=O)Nc1cc2c(Nc3ccc(F)c(Cl)c3)ncnc2cc1O[C@H]1CCOC1 [Afatinib], the “cell viability of combination” value came to 55 in the test with HCI01 and 27.4 in the test with WHIM2.

For the compound `COC(=O)NC(C(=O)NC(Cc1ccccc1)C(O)CN(Cc1ccc(-c2ccccn2)cc1)NC(=O)C(NC(=O)OC)C(C)(C)C)C(C)(C)C` (configuration not stated) [Atazanavir] + CN(C)C/C=C/C(=O)Nc1cc2c(Nc3ccc(F)c(Cl)c3)ncnc2cc1O[C@H]1CCOC1 [Afatinib], the “cell viability of combination” value in the test on HCI01 came to 48.8; with WHIM2, 54.

Take `CC(NCCCc1cccc(C(F)(F)F)c1)c1cccc2ccccc12` (configuration not stated) [Cinacalcet] + CN(C)C/C=C/C(=O)Nc1cc2c(Nc3ccc(F)c(Cl)c3)ncnc2cc1O[C@H]1CCOC1 [Afatinib]: the “cell viability of combination” value was 51.6 in the test with HCI01 and 46.1 in the test on WHIM2.

As for `[O-]n1ccccc1=S.[O-]n1ccccc1=S.[Zn+2]` [Zinc Pyrithione] + CN(C)C/C=C/C(=O)Nc1cc2c(Nc3ccc(F)c(Cl)c3)ncnc2cc1O[C@H]1CCOC1 [Afatinib], the “cell viability of combination” value stood at 47.4 in the test with HCI01 and 33.9 in the test on WHIM2.

As for `COc1cc(C(=O)NS(=O)(=O)c2ccccc2C)ccc1Cc1cn(C)c2ccc(NC(=O)OC3CCCC3)cc12` [Zafirlukast] + CN(C)C/C=C/C(=O)Nc1cc2c(Nc3ccc(F)c(Cl)c3)ncnc2cc1O[C@H]1CCOC1 [Afatinib], the entries for the “cell viability of combination” value with HCI01 and in the test on WHIM2 were 61.4 and 52.2, respectively.

For the compound `Cl.O.O=C1Cc2cc(CCN3CCN(c4nsc5ccccc45)CC3)c(Cl)cc2N1` [Ziprasidone hydrochloride monohydrate] + CN(C)C/C=C/C(=O)Nc1cc2c(Nc3ccc(F)c(Cl)c3)ncnc2cc1O[C@H]1CCOC1 [Afatinib], the “cell viability of combination” value with HCI01 turned out to be 46.7; in the test with WHIM2, 45.2.

As to `Cl.Cl.O=C1c2c(O)ccc(O)c2C(=O)c2c(NCCNCCO)ccc(NCCNCCO)c21` [Mitoxantrone HCl] + CN(C)C/C=C/C(=O)Nc1cc2c(Nc3ccc(F)c(Cl)c3)ncnc2cc1O[C@H]1CCOC1 [Afatinib], the figures for the “cell viability of combination” value in the test on HCI01 and with WHIM2 were 61.6 and 13.5, respectively.

Turning to `CNC(=O)c1cc(Oc2ccc(NC(=O)Nc3ccc(Cl)c(C(F)(F)F)c3)cc2)ccn1` [Sorafenib] + CN(C)C/C=C/C(=O)Nc1cc2c(Nc3ccc(F)c(Cl)c3)ncnc2cc1O[C@H]1CCOC1 [Afatinib], the “cell viability of combination” value in the test with HCI01 turned out to be 49.6; with WHIM2, 48.5.

As for `CC(C)COc1ccc(CNC(=O)N(Cc2ccc(F)cc2)C2CCN(C)CC2)cc1` [Pimavanserin] + CN(C)C/C=C/C(=O)Nc1cc2c(Nc3ccc(F)c(Cl)c3)ncnc2cc1O[C@H]1CCOC1 [Afatinib], the “cell viability of combination” value in the test with HCI01 turned out to be 52.8; in the test on WHIM2, 50.8.

For `COc1cc2c(Nc3ccc(Br)cc3F)ncnc2cc1OCC1CCN(C)CC1` [Vandetanib (ZD6474)] + CN(C)C/C=C/C(=O)Nc1cc2c(Nc3ccc(F)c(Cl)c3)ncnc2cc1O[C@H]1CCOC1 [Afatinib], the figures for the “cell viability of combination” value in the test with HCI01 and with WHIM2 were 47.3 and 24.4, respectively.

In the case of `CN(C(=O)CN(CCO)CC(=O)N(C)C(C)(C)Cc1ccccc1)C(C)(C)Cc1ccccc1` [Oxethazaine] + CN(C)C/C=C/C(=O)Nc1cc2c(Nc3ccc(F)c(Cl)c3)ncnc2cc1O[C@H]1CCOC1 [Afatinib], the “cell viability of combination” value in the test on HCI01 was found to be 49.1; in the test on WHIM2, 41.4.

Regarding `COc1cc2nccc(Oc3ccc(NC(=O)NC4CC4)c(Cl)c3)c2cc1C(N)=O` [Lenvatinib (E7080)] + CN(C)C/C=C/C(=O)Nc1cc2c(Nc3ccc(F)c(Cl)c3)ncnc2cc1O[C@H]1CCOC1 [Afatinib], the “cell viability of combination” value was found to be 40 in the test on HCI01 and 32.5 in the test with WHIM2.

Take `CC(C)Nc1cc(-c2c[nH]c(C(=O)NC(CO)c3cccc(Cl)c3)c2)c(Cl)cn1` (configuration not stated) + CN(C)C/C=C/C(=O)Nc1cc2c(Nc3ccc(F)c(Cl)c3)ncnc2cc1O[C@H]1CCOC1 [Afatinib]: the “cell viability of combination” value in the test with HCI01 stood at 50.7; in the test on WHIM2, 30.3.

In the case of `CCCCc1oc2ccc(NS(C)(=O)=O)cc2c1C(=O)c1ccc(OCCCN(CCCC)CCCC)cc1` [Dronedarone] + CN(C)C/C=C/C(=O)Nc1cc2c(Nc3ccc(F)c(Cl)c3)ncnc2cc1O[C@H]1CCOC1 [Afatinib], the “cell viability of combination” value with HCI01 worked out at 48.1; with WHIM2, 44.1.

Turning to `CC(C)CC(NC(=O)C(CCc1ccccc1)NC(=O)CN1CCOCC1)C(=O)NC(Cc1ccccc1)C(=O)NC(CC(C)C)C(=O)C1(C)CO1` (configuration not stated) [Carfilzomib (PR-171)] + CN(C)C/C=C/C(=O)Nc1cc2c(Nc3ccc(F)c(Cl)c3)ncnc2cc1O[C@H]1CCOC1 [Afatinib], the results for the “cell viability of combination” value in the test with HCI01 and in the test on WHIM2 were 17.5 and 26.7, respectively.

With `O=C(C=Cn1cnc(-c2cc(C(F)(F)F)cc(C(F)(F)F)c2)n1)NNc1cnccn1` + CN(C)C/C=C/C(=O)Nc1cc2c(Nc3ccc(F)c(Cl)c3)ncnc2cc1O[C@H]1CCOC1 [Afatinib], the “cell viability of combination” value in the test on HCI01 is 39.3; in the test with WHIM2, 41.9.

In the case of `CC(C)CC(NC(=O)CNC(=O)c1cc(Cl)ccc1Cl)B(O)O` (configuration not stated) + CN(C)C/C=C/C(=O)Nc1cc2c(Nc3ccc(F)c(Cl)c3)ncnc2cc1O[C@H]1CCOC1 [Afatinib], the “cell viability of combination” value with HCI01 turned out to be 37; in the test on WHIM2, 94.3.

On to `C=C1C(=CC=C2CCCC3(C)C2CCC3C(C)C=CC(C)C(C)C)CC(O)CC1O` (configuration not stated) [Doxercalciferol] + CN(C)C/C=C/C(=O)Nc1cc2c(Nc3ccc(F)c(Cl)c3)ncnc2cc1O[C@H]1CCOC1 [Afatinib], for which the results for the “cell viability of combination” value in the test with HCI01 and in the test with WHIM2 were 44.8 and 37.1, respectively.

On to `CN1CCC(COc2cnc(-c3cccc(Cn4nc(-c5cccc(C#N)c5)ccc4=O)c3)nc2)CC1` + CN(C)C/C=C/C(=O)Nc1cc2c(Nc3ccc(F)c(Cl)c3)ncnc2cc1O[C@H]1CCOC1 [Afatinib], for which the “cell viability of combination” value in the test with HCI01 worked out at 39.9; with WHIM2 it was 51.

For the compound `COc1cc(Nc2ncc(F)c(Nc3ccc4c(n3)N(COP(=O)(O)O)C(=O)C(C)(C)O4)n2)cc(OC)c1OC` [Fostamatinib (R788)] + CN(C)C/C=C/C(=O)Nc1cc2c(Nc3ccc(F)c(Cl)c3)ncnc2cc1O[C@H]1CCOC1 [Afatinib], the “cell viability of combination” value with HCI01 stood at 64.2; in the test on WHIM2, 41.3.
